Screening data (PubChem BioAssay)
TDP1 cell noCPT: qHTS for Inhibitors of human tyrosyl-DNA phosphodiesterase 1 (TDP1): qHTS in cells in absence of CPT; DT40 Tdp1-/- hTDP1 cells, no CPT, ATP luminescence, 48 h; Potency, µM (doses to about 46.2 µM), for inactives: at the top dose activity change, negative = growth inhibition, actives largely listed as inhibitors; 420,000 tested, 15% active; AID 686978, 2013; note: potency is the fitted concentration of half-maximal effect; nearly all actives have a fitted effect of over 55% in size
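Luminescent ATP content (CellTiter-Glo) served as the growth readout. Knockout chicken DT40 cells expressing human TDP1 were exposed to compounds without camptothecin for a minimum 48 hr at 37 °C.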
IL1B secr inh: blocks inflammasome-driven IL-1 beta release. THP-1 LPS/ATP IL-1B secretion, AlphaLISA, 16 h; active compounds read low. activity change, % at 57.5 µM. 360,000 tested, 4.7% active. AID 743279; in the data active = activity change below about -50%; inconclusive = mostly about -30% to -49%
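THP-1 cells pretreated 1 hr with compounds (up to 57.5 uM final), then stimulated with LPS (250 ng/mL final) plus ATP (1.25 mM final); secreted IL-1B measured by AlphaLISA after 16 hr, decreased signal indicating inhibition.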
DT40 TDP1 CPT: DT40-hTDP1 cell growth loss with CPT; chicken DT40 Tdp1-/-;hTDP1 cells + 20 nM CPT, ATP luminescence, 48 h; Potency, µM (highest dose often 46.2 µM), for inactives: at the top dose activity change, negative = growth inhibition, actives largely listed as inhibitors; 420,000 tested, 12% active; AID 686979; note: potency is the fitted concentration of half-maximal effect; nearly all actives have a fitted effect of over 55% in size
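Chicken DT40 Tdp1-/- cells stably complemented with human TDP1 were seeded at 400 cells/well in medium containing 20 nM camptothecin, exposed to pin-transferred compounds, and grown at 37 °C for at least 48 hr. Viability was read as ATP luminescence.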
Giardia killer: Giardia lamblia killing; Giardia lamblia trophozoite viability; activity change, % at 7.66 µM, hits read low; 340,000 tested, 0.15% active; in the data active = activity change below about -80%; inconclusive = between about -30% and that limit;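 note: parasites exposed to compound for two days anaerobically before the ATP read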
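Giardia trophozoites, 100 cells per well, were exposed to compounds for 48 hrs at 37 deg C under anaerobic conditions; viability was then read as ATP content by bioluminescence after 15-30 min at room temperature.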
TDP1 inh: inhibitors of human tyrosyl-DNA phosphodiesterase TDP1; Q9NUW8; recombinant TDP1, AlphaScreen DNA substrate cleavage; 350,000 tested, 0.28% active; Potency, µM (titrated, usually from 130 µM), inactives show at the top dose activity change, negative = inhibition, hits mostly inhibitors; AID 485290; note: potency is the fitted concentration of half-maximal effect; nearly all actives have a fitted effect of over 40% in size
Target sequence (Q9NUW8 whole entry, looked up): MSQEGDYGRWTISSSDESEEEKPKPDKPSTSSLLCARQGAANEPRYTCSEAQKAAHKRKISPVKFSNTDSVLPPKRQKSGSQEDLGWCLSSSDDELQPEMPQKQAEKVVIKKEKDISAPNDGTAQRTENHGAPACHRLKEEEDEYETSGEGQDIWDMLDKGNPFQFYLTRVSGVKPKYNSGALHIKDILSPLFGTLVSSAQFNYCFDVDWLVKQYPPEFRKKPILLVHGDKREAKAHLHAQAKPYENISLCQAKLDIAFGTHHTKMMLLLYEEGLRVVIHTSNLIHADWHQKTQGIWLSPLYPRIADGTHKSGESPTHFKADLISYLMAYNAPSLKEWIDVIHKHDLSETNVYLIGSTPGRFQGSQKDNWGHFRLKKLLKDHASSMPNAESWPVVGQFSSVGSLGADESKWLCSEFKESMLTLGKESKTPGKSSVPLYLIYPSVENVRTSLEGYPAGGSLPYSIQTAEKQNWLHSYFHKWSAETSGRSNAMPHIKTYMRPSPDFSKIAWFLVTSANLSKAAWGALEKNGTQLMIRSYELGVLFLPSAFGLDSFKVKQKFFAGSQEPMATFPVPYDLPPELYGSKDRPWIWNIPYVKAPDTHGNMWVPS
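AlphaScreen read-out: signal falls as enzyme removes the 3' tyrosine-FITC from a 5'-biotinylated DNA oligo (15 nM, 5 min, RT). Enzyme was E. coli-made recombinant Tdp1 at 1 nM, exposed to compound for 15 min beforehand; beads 10 ug/ml, 10 min.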
ELG1 repair inh: ELG1-dependent DNA repair inhibition; HEK293T ELG1-luciferase reporter, luminescence, 16 h; DNA damage induced by 5-fluorouridine; Potency, µM (doses to about 46.1 µM), inactives show top-dose activity change, negative = inhibition, hits mostly inhibitors; 330,000 tested, 2.3% active; note: potency is the fitted concentration of half-maximal effect; nearly all actives have a fitted effect of over 55% in size
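Overnight (16 hr) co-exposure of 2,000 cells/well to 5-fluorouridine and compound at 37 °C preceded detection. Luciferase was quantified via ONE-Glo luminescence; loss of signal denotes inhibition.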
* marks the source's active call; other numbers are inactive results; ? = inconclusive; . = no result shown; ! = a repeat was not active; [ ] = remark or other dose. Sampled rows, rich in hits. Any-hit rate of the full collection: about 19%. Unless noted, calls come from the whole dose curve; as a rule, active = well fitted curve in the direction sought with a large enough effect; inconclusive = small, poorly fitted or top-dose-only effect, or another doubt; inactive = no such curve, though single readings can be large; an effect the other way counts as inactive or inconclusive. % is set by controls: 0 for no effect and ±100 for the full control effect.

SMILES | TDP1 cell noCPT | IL1B secr inh | DT40 TDP1 CPT | Giardia killer | TDP1 inh | ELG1 repair inh
COc1ccc(N2CCN(C(=O)Cc3ccc(OC)c(OC)c3)CC2)cc1 | 16µM* | -2 | 8.2µM* | -1 | . | ?
CC(C)C(N)c1csc(Nc2ccccn2)n1 (centres undefined) | -19% | -11 | 8% | . | . | .
Cc1onc(-c2ccccc2Cl)c1C(=O)N1CCOC12CCCCC2 | -11% | 18 | ? | -22 | -5% | -26%
O=C(O)c1cn(-c2ccccc2)nc1-c1ccc(F)cc1 | 6% | 15 | 1% | 21 | 6% | 1%
O=C(Nc1ccc(C(F)(F)F)cc1[N+](=O)[O-])O[C@H]1[C@H](Cc2ccccc2)NS(=O)(=O)[C@H]2C[C@@H]3C=C[C@]12O3 | 16µM* | -50* | 21µM* | -4 | 3% | ?
COc1ccc(/C=N\NC(=O)C2C(=O)NCC2c2ccccc2)cc1O (centres undefined) | 16µM* | 0 | 7.3µM* | 14 | 2% | -5%
COc1ccc(C)cc1NC(=O)c1oc2ccc(S(=O)(=O)N3CCC4(CC3)OCCO4)cc2c1C | ? | . | ? | . | -3% | .
O=C(CCS(=O)(=O)c1ccccc1)Nc1nnc(C(F)(F)F)s1 | 13µM* | 3 | ? | 4 | . | -23%
Cc1ccc(-n2nc3c(=O)n(CCCC(=O)NCc4ccccc4Cl)nc(C)c3c2C)cc1 | 18µM* | -9 | ? | 21 | 0% | ?
Cc1cccc(OCC(=O)OC(C)CN2CCCCC2)c1 (centres undefined) | 9% | 31 | -22% | -29 | 35µM* | 2%
COc1ccc(Cc2c(-c3ccco3)nc3ccc(Br)cn23)c(C)c1 | ? | -23 | 21µM* | . | . | .
Cc1cc(NC(=O)CSc2nnc(-c3ccc(O)cc3)o2)no1 | -2% | 0 | 7% | -2 | 1% | ?
CCc1ccccc1NC(=O)c1sc2nc(C)cc(C)c2c1N | ? | ? | 18µM* | 6 | . | -5%
O=C(N/N=C/c1cn(-c2ccccc2)nc1-c1cccnc1)c1ccc(F)cc1 | ? | ? | ? | 9 | -2% | ?
CCC(Sc1ncnc2sc3c(c12)CCCC3)C(=O)OCC(C)C (centres undefined) | ? | . | 26µM* | . | . | .
COc1ccc(-c2nc(SCC(=O)N3CCC(C)CC3)n[nH]2)cc1 | -19% | . | ? | . | 3% | .
CCCn1c(C)cc(/C=C(\C#N)C(=O)OCC(=O)N(CC)c2c(N)n(Cc3ccccc3)c(=O)[nH]c2=O)c1C | -26% | ? | ? | -14 | . | .
ON=C1c2ccccc2-c2ccc(Br)cc21 | 23µM* | 0 | 29µM* | 10 | . | .
CN(C(=O)COC(=O)c1cc(S(=O)(=O)N2CCOCC2)ccc1F)C1CCS(=O)(=O)C1 (centres undefined) | 9% | 9 | -14% | 13 | 2%[0.505 µM] | 24%
COc1ccc2cc(C3CC(c4cccs4)=NN3S(C)(=O)=O)c(Cl)nc2c1 (centres undefined) | ? | -17 | 16µM* | 13 | 3% | ?
O=C1CCN(CCc2ccccc2)CCN1[C@H](CSc1ccccc1)Cc1ccccc1 | 11µM* | -64* | 21µM* | 27 | . | -8%
O=C(CCNC(=O)Cn1ccc2ccccc2c1=O)NCCN1CCN(c2cccc(Cl)c2)CC1 | ? | -17 | -27% | 8 | 2% | ?
N#C/C(C(=O)NCc1ccccc1)=C1/N=C(NC(=O)c2cccs2)c2ccccc21 | 10µM* | 15 | 16µM* | 10 | 3% | ?
N#Cc1c(-c2ccccc2)c(-c2ccccc2)n(Cc2ccco2)c1NC(=O)c1cccs1 | ? | -4 | 11µM* | 10 | 3% | -1%
CCOc1ccc(C(=O)c2ccc(OCC)c(N)c2)cc1N | 29µM* | ? | ? | -13 | 5% | ?
SMILES | TDP1 cell noCPT | IL1B secr inh | DT40 TDP1 CPT | Giardia killer | TDP1 inh | ELG1 repair inh
CCCCCC[N+](C)(C)CCSSCC[N+](C)(C)CCCCCC | -5% | -11 | -7% | 6 | . | 3%
c1cnc2ccc3ncccc3c2c1 | -11% | -24 | ? | 22 | -7% | ?
O=C(CCc1c[nH]c2ccccc12)NCc1ccncc1 | -8% | 0 | -1% | -24 | 9% | 6%
CN1C(=O)C(O)(CC(=O)c2cccnc2)c2ccccc21 (centres undefined) | 10µM* | 16 | 12µM* | -16 | 5%[56.1 µM] | 6%
COc1ccc(S(=O)(=O)N2CCCN(CC(=O)Nc3ccc(NC(C)=O)cc3)CC2)cc1 | -26% | -9 | 4% | 5 | 2% | 3%
O=C(O)c1ccc(CS(=O)(=O)c2c(Cl)cccc2Cl)o1 | -1% | 17 | 12% | -15 | . | 0%
COc1ccc(C(C)=O)cc1CSc1nnc(Nc2ccccc2C)s1 | ? | 0 | ? | 32 | 5% | ?
N#C/C(=C\c1ccc(N2CCOCC2)o1)C(=O)NCC1CCCO1 (centres undefined) | -17% | -6 | -22% | 6 | 3% | ?
O=C(COc1ccc(Br)cc1)NNC(=S)NC(=O)c1ccccc1[N+](=O)[O-] | 21µM* | 30 | ? | -2 | -5% | 7%
COc1cc2cc(CN(CCN3CCCC3)C(=O)Nc3ccc(F)cc3)c(=O)[nH]c2cc1OC | ? | ? | ? | 8 | 1% | -3%
COc1ccc(S(=O)(=O)NCCC(=O)NC2CCCCC2C)cc1[N+](=O)[O-] (centres undefined) | -44% | 7 | -18% | 1 | 18µM* | -4%
O=C(Nc1ccc(Cl)cc1)NN1CCCCCC1 | -18% | -16 | 3% | 7 | . | .
O=S(=O)(c1ccc(Cl)cc1)N1CCN(C(=S)Nc2ccc(F)c(Cl)c2)CC1 | ? | ? | ? | -3 | 5% | ?
Cc1ccc(NS(=O)(=O)c2cccc(C(=O)NCC(c3cccs3)N(C)C)c2)cc1 (centres undefined) | ? | -16 | 16µM* | 18 | 4% | -17%
CCN(CC)C(=O)C1CCN(Cc2ccc(OCc3ccccc3)c(OC)c2)CC1 | -43% | ? | ? | 10 | . | -17%
Cc1c(C(=O)NCc2cccnc2)oc2ccc(S(=O)(=O)N3CCC4(CC3)OCCO4)cc12 | -27% | -12 | ? | 0 | 4% | 23µM*
CCOc1ccccc1NC(=O)C(Sc1ccccc1)c1ccccc1 (centres undefined) | ? | -1 | ? | 5 | -4% | 27%
COC(=O)c1sc(N)c(C(=O)OC)c1CSc1nnc(-c2ccccc2Cl)n1C | ? | 15 | -17% | 1 | 5% | ?
CN(Cc1ccccc1)S(=O)(=O)c1ccc(Cl)c(C(=O)NCCCN2CCOCC2)c1 | ? | 22 | -9% | 3 | . | 29%
CCOC(=O)N1CCN(S(=O)(=O)c2ccc(C(=O)N(CCN(CC)CC)c3nc4c(C)cccc4s3)cc2)CC1 | -28% | 4 | ? | 1 | 9% | -14%
Cc1ccc2[nH]c3c(=O)n(CC(=O)NCCCN4CCN(c5ccc(F)cc5)CC4)ncc3c2c1 | 16µM*! | ? | ? | -1 | 0% | 0%
COc1cccc(-c2cc3nc(NCc4ccccc4F)n(C)c(=O)c3s2)c1 | 16µM* | -15 | 23µM* | . | . | .
